Reference: the supplement of paper PMC12494721
Counter-ions that a name gives are not always drawn.

Test system: Ruminococcus gnavus DSM 108212
Assay: growth (OD595) fold change vs plate DMSO controls (fold change (ratio)); higher = more growth
Details: 20 µM; incubation time: 27 h, anaerobic, 37 °C;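 for the amine columns active = adjusted P below 0.05 in both replicates with a change the same way and a mean fold change under 0.8 or over 1.25; inactive = the rest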
How it was run: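 The reported measure is growth: the fold change against the median of DMSO controls on the plate. Absorbance at 595 nm from anaerobic 96-well mGAM cultures grown for 27 h at 37 °C was blank-subtracted, corrected for background with 20 µM compound solutions in water, and converted to OD with a calibration factor of 5. Fold changes above 1.5 appear as NA, and values are the mean of 2 biological replicates.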

Structure (SMILES)	growth
CS(=O)(=O)NC(=O)c1cc(Oc2ccc(C(F)(F)F)cc2Cl)ccc1[N+](=O)[O-]	1
C#C[C@]1(O)C=C[C@H]2[C@@H]3CCC4=CC(=O)CC[C@@H]4[C@H]3CC[C@@]21CC [Gestodene]	0.924
ClC1C(Cl)C(Cl)C(Cl)C(Cl)C1Cl (centres undefined)	1.14
CCOC(=O)OC1=C(c2cc(C)ccc2C)C(=O)N[C@]12CC[C@@H](OC)CC2	0.921
N#Cc1cc(Br)c(O)c(Br)c1	0.963
O=C(CCCN1CCC2(CC1)C(=O)NCN2c1ccccc1)c1ccc(F)cc1 [Spiperone]	0.921
CNC(=O)Oc1cccc(/N=C/N(C)C)c1	1.04
CN(C)C(CSS(=O)(=O)O)CSS(=O)(=O)O	0.931
CN1[C@@H]2C[C@@H](OC(=O)[C@H](CO)c3ccccc3)C[C@H]1[C@@H]1O[C@@H]12 [Scopolamine hydrochloride]	1.08
COP(=S)(OC)Oc1nc(Cl)c(Cl)cc1Cl	1.01
C#CCN(C)[C@H](C)Cc1ccccc1 [Selegiline hydrochloride]	0.963
C[N+]1(C)CCCC(OC(=O)C(O)(c2ccccc2)c2ccccc2)C1 (centres undefined) [Mepenzolate bromide]	0.882
CCNc1nc(Cl)nc(NC(C)C)n1	1.06
CCc1cc(C)cc(CC)c1-c1c(OC(=O)C(C)(C)C)n2n(c1=O)CCOCC2	0.919
COP(=O)(NC(C)=O)SC (centres undefined)	1.04
CC[C@H]1CCC[C@H](O[C@H]2CC[C@H](N(C)C)[C@@H](C)O2)[C@@H](C)C(=O)C2=C[C@@H]3[C@@H](C=C(C)[C@@H]4C[C@@H](O[C@@H]5O[C@@H](C)[C@H](OC)[C@@H](OC)[C@H]5OC)C[C@@H]34)[C@@H]2CC(=O)O1.CC[C@H]1CCC[C@H](O[C@H]2CC[C@H](N(C)C)[C@@H](C)O2)[C@@H](C)C(=O)C2=C[C@H]3[C@@H]4C[C@H](O[C@@H]5O[C@@H](C)[C@H](OC)[C@@H](OC)[C@H]5OC)C[C@H]4C=C[C@H]3C2CC(=O)O1	0.919
C[C@@H]1C[C@@H]([C@H](O)CC2CC(=O)NC(=O)C2)C(=O)[C@@H](C)C1 [Cycloheximide]	1.25
c1ccc2c(c1)cc1ccc3cccc4ccc2c1c34 [Benzo[a]pyrene]	1.01
N#Cc1sc2c(=O)c3ccccc3c(=O)c=2sc1C#N	1.01

Structure (SMILES)	growth
Cc1cccc2sc3nncn3c12	1
CCC1(C)CC(=O)NC(=O)C1 [Bemegride]	0.973
CCOP(=S)(OCC)Oc1cc(C)nc(C(C)C)n1	1.15
CN1CCN(C(=O)OC2c3nccnc3C(=O)N2c2ccc(Cl)cn2)CC1 (centres undefined) [Zopiclone]	0.842
CO[C@]12C[C@@H](COC(=O)c3cncc(Br)c3)CN(C)[C@@H]1Cc1cn(C)c3cccc2c13 [Nicergoline]	0.96
CCOP(=S)(OCC)Oc1nc(Cl)c(Cl)cc1Cl	0.945
C[N+](C)(C)CCCCCCCCCC[N+](C)(C)C [Decamethonium bromide]	1.01
C[C@]12COC(=O)C[C@@H]1CC[C@@H]1[C@@H]2CC[C@@]2(C)[C@H]1CC[C@]2(C)O [Oxandrolone]	0.877
OC(Cc1ccccc1Cl)(Cn1nc[nH]c1=S)C1(Cl)CC1 (centres undefined)	0.953
NCC1(CC(=O)O)CCCCC1 [Gabapentin]	1
CC(C)C[C@H]1C(=O)N2CCC[C@H]2[C@]2(O)O[C@](NC(=O)[C@@H]3C=C4c5cccc6[nH]c(Br)c(c56)C[C@H]4N(C)C3)(C(C)C)C(=O)N12 [Bromocryptine mesylate]	1.06
NCC(O)c1ccc(O)cc1 (centres undefined) [Octopamine hydrochloride]	0.994
NCC(CC(=O)O)c1ccc(Cl)cc1 (centres undefined) [Baclofen]	1.33
CC1(C)C(C=C(Cl)Cl)C1C(=O)OC(C#N)c1cccc(Oc2ccccc2)c1 (mixture of isomers)	1.04
C#CCN1C(=O)COc2cc(F)c(N3C(=O)C4=C(CCCC4)C3=O)cc21	0.933
CN1COCN(Cc2cnc(Cl)s2)/C1=N\[N+](=O)[O-]	0.969
CCNC1(c2cccs2)CCCCC1=O (centres undefined) [Tiletamine hydrochloride]	1.15
Cc1cc(C(C#N)c2ccc(Cl)cc2)c(Cl)cc1NC(=O)c1cc(I)cc(I)c1O (centres undefined)	0.156

Test system: Klebsiella aerogenes DSM 30053
Assay: fold change of Histamine concentration vs plate DMSO controls (fold change (ratio)); higher = more amine produced, active = hit call of the paper (significant change in both replicates, either direction)
Details: 20 µM; incubation time: 27 h, anaerobic, 37 °C
How it was run: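 Extracts of whole anaerobic mGAM cultures were analysed for amines by LC–triple-quadrupole MS with dynamic MRM and external calibration curves, with drift corrected within batch. Four gut strains were grown at 37 °C for 27 h in 80 µL wells with compounds at 20 µM final, sweeteners at 50 µM final. Each value expresses fold change over plate DMSO controls. The average of 2 biological replicates is shown.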

Structure (SMILES)	fold change of Histamine concentration
CS(=O)(=O)NC(=O)c1cc(Oc2ccc(C(F)(F)F)cc2Cl)ccc1[N+](=O)[O-]	0.93 (inactive)
C#C[C@]1(O)C=C[C@H]2[C@@H]3CCC4=CC(=O)CC[C@@H]4[C@H]3CC[C@@]21CC [Gestodene]	1 (inactive)
ClC1C(Cl)C(Cl)C(Cl)C(Cl)C1Cl (centres undefined)	0.984 (inactive)
CCOC(=O)OC1=C(c2cc(C)ccc2C)C(=O)N[C@]12CC[C@@H](OC)CC2	1.01 (inactive)
N#Cc1cc(Br)c(O)c(Br)c1	1.02 (inactive)
O=C(CCCN1CCC2(CC1)C(=O)NCN2c1ccccc1)c1ccc(F)cc1 [Spiperone]	1.01 (inactive)
CNC(=O)Oc1cccc(/N=C/N(C)C)c1	1.02 (inactive)
CN(C)C(CSS(=O)(=O)O)CSS(=O)(=O)O	1.01 (inactive)
CN1[C@@H]2C[C@@H](OC(=O)[C@H](CO)c3ccccc3)C[C@H]1[C@@H]1O[C@@H]12 [Scopolamine hydrochloride]	0.953 (inactive)
COP(=S)(OC)Oc1nc(Cl)c(Cl)cc1Cl	1.03 (inactive)
C#CCN(C)[C@H](C)Cc1ccccc1 [Selegiline hydrochloride]	0.982 (inactive)
C[N+]1(C)CCCC(OC(=O)C(O)(c2ccccc2)c2ccccc2)C1 (centres undefined) [Mepenzolate bromide]	0.962 (inactive)
CCNc1nc(Cl)nc(NC(C)C)n1	1.03 (inactive)
CCc1cc(C)cc(CC)c1-c1c(OC(=O)C(C)(C)C)n2n(c1=O)CCOCC2	0.979 (inactive)
COP(=O)(NC(C)=O)SC (centres undefined)	1 (inactive)
CC[C@H]1CCC[C@H](O[C@H]2CC[C@H](N(C)C)[C@@H](C)O2)[C@@H](C)C(=O)C2=C[C@@H]3[C@@H](C=C(C)[C@@H]4C[C@@H](O[C@@H]5O[C@@H](C)[C@H](OC)[C@@H](OC)[C@H]5OC)C[C@@H]34)[C@@H]2CC(=O)O1.CC[C@H]1CCC[C@H](O[C@H]2CC[C@H](N(C)C)[C@@H](C)O2)[C@@H](C)C(=O)C2=C[C@H]3[C@@H]4C[C@H](O[C@@H]5O[C@@H](C)[C@H](OC)[C@@H](OC)[C@H]5OC)C[C@H]4C=C[C@H]3C2CC(=O)O1	0.93 (inactive)
C[C@@H]1C[C@@H]([C@H](O)CC2CC(=O)NC(=O)C2)C(=O)[C@@H](C)C1 [Cycloheximide]	1.08 (inactive)
c1ccc2c(c1)cc1ccc3cccc4ccc2c1c34 [Benzo[a]pyrene]	0.948 (inactive)
N#Cc1sc2c(=O)c3ccccc3c(=O)c=2sc1C#N	0.994 (inactive)

Structure (SMILES)	fold change of Histamine concentration
Cc1cccc2sc3nncn3c12	0.973 (inactive)
CCC1(C)CC(=O)NC(=O)C1 [Bemegride]	0.98 (inactive)
CCOP(=S)(OCC)Oc1cc(C)nc(C(C)C)n1	1.04 (inactive)
CN1CCN(C(=O)OC2c3nccnc3C(=O)N2c2ccc(Cl)cn2)CC1 (centres undefined) [Zopiclone]	1.03 (inactive)
CO[C@]12C[C@@H](COC(=O)c3cncc(Br)c3)CN(C)[C@@H]1Cc1cn(C)c3cccc2c13 [Nicergoline]	0.955 (inactive)
CCOP(=S)(OCC)Oc1nc(Cl)c(Cl)cc1Cl	0.882 (inactive)
C[N+](C)(C)CCCCCCCCCC[N+](C)(C)C [Decamethonium bromide]	0.907 (inactive)
C[C@]12COC(=O)C[C@@H]1CC[C@@H]1[C@@H]2CC[C@@]2(C)[C@H]1CC[C@]2(C)O [Oxandrolone]	0.945 (inactive)
OC(Cc1ccccc1Cl)(Cn1nc[nH]c1=S)C1(Cl)CC1 (centres undefined)	1.04 (inactive)
NCC1(CC(=O)O)CCCCC1 [Gabapentin]	1.04 (inactive)
CC(C)C[C@H]1C(=O)N2CCC[C@H]2[C@]2(O)O[C@](NC(=O)[C@@H]3C=C4c5cccc6[nH]c(Br)c(c56)C[C@H]4N(C)C3)(C(C)C)C(=O)N12 [Bromocryptine mesylate]	0.914 (inactive)
NCC(O)c1ccc(O)cc1 (centres undefined) [Octopamine hydrochloride]	1.04 (inactive)
NCC(CC(=O)O)c1ccc(Cl)cc1 (centres undefined) [Baclofen]	1.04 (inactive)
CC1(C)C(C=C(Cl)Cl)C1C(=O)OC(C#N)c1cccc(Oc2ccccc2)c1 (mixture of isomers)	1.02 (inactive)
C#CCN1C(=O)COc2cc(F)c(N3C(=O)C4=C(CCCC4)C3=O)cc21	1.02 (inactive)
CN1COCN(Cc2cnc(Cl)s2)/C1=N\[N+](=O)[O-]	1.01 (inactive)
CCNC1(c2cccs2)CCCCC1=O (centres undefined) [Tiletamine hydrochloride]	1.03 (inactive)
Cc1cc(C(C#N)c2ccc(Cl)cc2)c(Cl)cc1NC(=O)c1cc(I)cc(I)c1O (centres undefined)	1.07 (inactive)
